Test results from PubChem BioAssay (EPA / NIEHS).
The source made the active and inactive calls. How the source made its calls: active means hit-call score of the fitted dose curve at least 0.9, where 1 is the maximum; inactive means score below 0.9.

Test: CCTE_Padilla_ZF_Score.Any: CCTE's 144 Hour Post-fertilization zebrafish Assay Score for Any Mortality or Malformation, Padilla Lab (AID 2284416)
Method in brief: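 Wild-type zebrafish embryos with chorions, one per well in 10% Hanks' from 6–8 hpf, dosed in sealed plates at 26 C, 14:10 h light:dark; rinsed at 5 dpf; blinded scoring at 6 dpf for death or malformation, versus DMSO.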

Compound: CCNS(=O)(=O)C(F)(F)C(F)(F)C(F)(F)C(F)(F)C(F)(F)C(F)(F)C(F)(F)C(F)(F)F
- AC50: 3.96 µM (active)
